Measurements reported in PubChem BioAssay (Tox21).
Values joined by “and” are separate entries in the source; they are usually repeats but may differ in a detail not shown here. Equal entries are not always repeated. Inconclusive results are not listed. Active and inactive are the calls of the source. The call rests on the fitted dose curve; in most records, active means well fitted curve in the direction sought with a large enough effect in the repeat runs; inconclusive means weak or mixed curves; inactive means no such curve, though single readings can be large; an effect the other way counts as inactive or inconclusive.

Experiments:
[1] = A CellTox Green Cytotoxicity Assay to monitor cytotoxicity in HepG2 cells - 0 hour (AID 1224882); settings: CellTox Green fluorescence; series mostly up to 76.8 µM; further: nearly all actives have a fitted effect of over 35% in size; further: potency means the concentration at half of the fitted maximal effect
Summary of the method: (§1)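 Cytotoxicity was tracked as dead-cell DNA fluorescence in HepG2 cells treated with test compounds at 37 C; each time-point value comes from one kinetic series spanning 0, 8, 16, 24, 32 and 40 h.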

[2] = A CellTox Green Cytotoxicity Assay to monitor cytotoxicity in HepG2 cells - 32 hour (AID 1224883); settings: CellTox Green fluorescence; series mostly up to 76.8 µM; further: nearly all actives have a fitted effect of over 50% in size; further: potency means the concentration at half of the fitted maximal effect
Summary of the method: as §1

[3] = A CellTox Green Cytotoxicity Assay to monitor cytotoxicity in HEK293 cells - 8 hour (AID 1224884); settings: CellTox Green fluorescence; series mostly up to 76.8 µM; further: nearly all actives have a fitted effect of over 35% in size; further: potency means the concentration at half of the fitted maximal effect
Summary of the method: (§2)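 Real-time, in one plate: 600 HEK293 cells/well with dead-cell DNA dye, pinned compound after 5 h, 37 C incubation over 40 h; viable cells give no appreciable fluorescence.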

[4] = qHTS RealTime-Glo MT Cell Viability Assay in HepG2 cells - 16 hour (AID 1224885); settings: RealTime-Glo luminescence; series mostly up to 76.8 µM; further: nearly all actives have a fitted effect of over 50% in size; further: potency means the concentration at half of the fitted maximal effect
Summary of the method: (§3)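 Real-time, nonlytic viability: 600 HepG2 cells/well mixed with NanoLuc enzyme plus prosubstrate; 5 h settle, compound (DMSO) added by pintool; luminescence monitored over 40 h at 37 C.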

[5] = qHTS RealTime-Glo MT Cell Viability Assay in HEK293 cells - 24 hour (AID 1224886); settings: RealTime-Glo luminescence; series mostly up to 76.8 µM; further: nearly all actives have a fitted effect of over 50% in size; further: potency means the concentration at half of the fitted maximal effect
Summary of the method: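 Cells + reagent dispensed (600 cells/well, HEK293) → 5 h at 37 C/5% CO2 → 23 nL compound in DMSO pinned → 40 h at 37 C → luminescence read at 0, 8, 16, 24, 32, 40 h.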

[6] = qHTS RealTime-Glo MT Cell Viability Assay in HEK293 cells - 8 hour (AID 1224887); settings: RealTime-Glo luminescence; series mostly up to 76.8 µM; further: nearly all actives have a fitted effect of over 50% in size; further: potency means the concentration at half of the fitted maximal effect
Summary of the method: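 Kinetic, non-lysing viability readout. Seed HEK293 (600/well) with reagent, incubate 5 h at 37 C/5% CO2, pin 23 nL compound in DMSO, incubate at 37 C, read luminescence at 0, 8, 16, 24, 32, 40 h.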

[7] = A CellTox Green Cytotoxicity Assay to monitor cytotoxicity in HEK293 cells - 16 hour (AID 1224888); settings: CellTox Green fluorescence; series mostly up to 76.8 µM; further: nearly all actives have a fitted effect of over 35% in size; further: potency means the concentration at half of the fitted maximal effect
Summary of the method: as §2

[8] = qHTS RealTime-Glo MT Cell Viability Assay in HepG2 cells - 0 hour (AID 1224889); settings: RealTime-Glo luminescence; series mostly up to 76.8 µM; further: nearly all actives have a fitted effect of over 50% in size
Summary of the method: as §3

[9] = A CellTox Green Cytotoxicity Assay to monitor cytotoxicity in HepG2 cells - 8 hour (AID 1224890); settings: CellTox Green fluorescence; series mostly up to 76.8 µM; further: nearly all actives have a fitted effect of over 45% in size; further: potency means the concentration at half of the fitted maximal effect
Summary of the method: as §1

[10] = qHTS assay to identify small molecule antagonists of the estrogen receptor alpha (ER-alpha) signaling pathway using the BG1 cell line in the presence of 0.1 nM 17-beta-estradiol - cell viability counter screen (AID 1259241); settings: VM7Luc4E2 (BG1) viability, CellTiter-Fluor protease, 22 h, 0.1 nM estradiol agonist added; series mostly up to 92.4 µM; further: nearly all actives have a fitted effect of over 40% in size; further: potency means the concentration at half of the fitted maximal effect
Summary of the method: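 The cell line endogenously expresses full-length ER-alpha and carries four EREs driving luciferase. Cells are cultured 5 days hormone-free, treated 22 hr with compounds and 0.1 nM estradiol, then viability is read by fluorescence.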

Measured: Potency

ClCc1ccccc1Cl
inactive: all assays above

CCOc1cccc(C2(N3CCN(c4ccccc4)CC3)CCC(C)CC2)c1 (configuration not stated)
inactive: all assays above

CC(CC(C(N)=O)(c1ccccc1)c1ccccc1)N(C)C (configuration not stated)
inactive: all assays above

Cc1ccccc1
inactive: all assays above

C[C@H]1O[C@H](OC2[C@@H](O)[C@@H](O)C(O)[C@H](O)[C@H]2O)[C@@H](N)C[C@@H]1N=C(N)C(=O)O (some centres not stated)
inactive: all assays above

Cc1cccc(C)c1NC1=NCCCS1
inactive: all assays above

C=C(Cl)Cl
inactive: all assays above

O=C(O)c1ccc(=O)[nH]c1
inactive: all assays above

CN1C[C@H](C(=O)N[C@]2(C)O[C@@]3(O)[C@@H]4CCCN4C(=O)[C@H](Cc4ccccc4)N3C2=O)C=C2c3cccc4[nH]cc(c34)C[C@H]21
active: [4] 19.6 µM
not listed: [10]
inactive: all other assays above

O=C(O)C(F)(F)C(F)(F)C(F)(F)C(F)(F)C(F)(F)F
inactive: all assays above

O=C1NC(=O)C(=O)C(=O)N1
inactive: all assays above

CCC1CCC(=O)O1 (configuration not stated)
inactive: all assays above

CN1CC[C@]23c4c5ccc(O)c4O[C@H]2[C@@H](O)CC[C@H]3[C@H]1C5
inactive: all assays above

Cc1cnc(C2=NC(C)(C(C)C)C(=O)N2)c(C(=O)O)c1 (configuration not stated)
inactive: all assays above

CCc1cnc(C2=NC(C)(C(C)C)C(=O)N2)c(C(=O)O)c1 (configuration not stated)
inactive: all assays above

C[N+]1(CCF)[C@@H]2CC[C@H]1CC(OC(=O)C(O)(c1ccccc1)c1ccccc1)C2 (some centres not stated)
inactive: all assays above

CC(Oc1cc(Cl)c(Cl)cc1Cl)C(=O)O (configuration not stated)
inactive: all assays above

CNC(=O)Oc1cccc(N=CN(C)C)c1
inactive: all assays above

C[CH2][Hg][S]c1ccccc1C(=O)O
inactive: [1] | [8]
active: [2] 3.09 µM and 2.13 µM | [3] 4.77 µM | [4] 2.45 µM and 2.13 µM | [5] 1.1 µM and 1.34 µM | [6] 3.09 µM and 4.25 µM | [7] 4.77 µM | [9] 7.76 µM and 2.39 µM | [10] 21.7 µM and 5.96 µM

CC(C)(C)CC(C)(C)c1ccc(O)cc1
inactive: [1] | [5] | [8] | [10]
active: [2] 27.5 µM and 15.1 µM | [3] 15.5 µM and 12 µM | [4] 34.7 µM | [6] 34.7 µM | [7] 21.9 µM and 21.3 µM | [9] 17.4 µM and 10.7 µM

O=C(Cl)OCCOCCOC(=O)Cl
inactive: all assays above

O=C(O)c1cc(I)cc(I)c1I
inactive: all assays above

C=CCOCC1CO1 (configuration not stated)
inactive: all assays above

O=C(O)C(O)C(O)C(=O)O (configuration not stated)
inactive: all assays above

CCCCCl
inactive: all assays above

CN[C@@H](C)[C@H](O)c1ccccc1
inactive: all assays above

O=C(Cc1ccccc1)OCCc1ccccc1
inactive: all assays above

COC1=CC(=O)O[C@@H](/C=C/c2ccc3c(c2)OCO3)C1
inactive: all assays above

Cc1nnc(-c2ccccc2)c(=O)n1N
inactive: all assays above

COCc1cnc(C2=NC(C)(C(C)C)C(=O)N2)c(C(=O)O)c1 (configuration not stated)
inactive: all assays above

CCCC1CCCCN1 (configuration not stated)
inactive: all assays above

NC(=O)CF
inactive: all assays above

C[C@]12C=CC3=C4CCC(=O)C=C4CC[C@H]3[C@@H]1CC[C@@H]2O
inactive: all assays above

Cc1ccc2c(C)cccc2c1
inactive: all assays above

CC(C)(C)NCC(O)c1cc(Cl)c(N)c(C(F)(F)F)c1 (configuration not stated)
not listed: [10]
inactive: all other assays above

Cc1ncc(C[n+]2csc(CCO)c2C)c(N)n1
inactive: all assays above

CCCCCCCCCCCC[N+](C)(C)CCOc1ccccc1
active: [2] 13.8 µM and 8.49 µM | [3] 24.6 µM | [4] 43.7 µM and 21.3 µM | [5] 11 µM and 10.7 µM | [6] 43.7 µM and 23.9 µM | [7] 21.9 µM and 23.9 µM | [9] 55 µM and 26.8 µM
inactive: [1] | [8] | [10]

CC(=O)NNc1ccccc1
inactive: all assays above

Cc1ccc(N)c(C)c1
inactive: all assays above

C[C@H](N)[C@H](O)c1ccc(O)c(O)c1
active: [1] 26.8 µM | [2] 21.3 µM | [3] 19 µM | [7] 21.3 µM | [9] 26.8 µM
inactive: [4] | [5] | [6] | [8] | [10]

FC(F)OC(F)(F)C(F)Cl (configuration not stated)
inactive: all assays above

SCc1ccccc1
inactive: all assays above

CC(C)OC(=O)Cc1ccccc1
not listed: [8]
inactive: all other assays above

CC(Cl)C(=O)O (configuration not stated)
inactive: all assays above

FC(Cl)(Cl)C(F)(Cl)Cl
inactive: all assays above

CCOC(C(=O)OCCN(C)C)(c1ccccc1)c1ccccc1
inactive: all assays above

O=P(OCC(Br)CBr)(OCC(Br)CBr)OCC(Br)CBr (configuration not stated)
active: [5] 27.9 µM | [6] 24.9 µM
inactive: all other assays above
